# Assay results reported in publication PMC12136788.
# Where a chain is given by its changes, count along the chain named. The full ranking holds about 5,800 sequences; the median of “enrichment r” is about 0.54, and the highest 2% start at about 16. Shown is part of a subset that was picked to be rich in the highest values.
# B1: chr1:62654060:62654161:-|CDS|ENSG00000116641|unk|FALSE|unique (ssRNA)
# RNA: GGGAGUUCUACAGUCCGACGAUCCUUGUUUUCUACCCAUCUCUUAUCCCAACUUUUUACAAAGGUGCCCCUUACCGAAGCAGUAGAUCCAGUGGAUUUGGAAGAUUACCUCAUUACUCAUCCUUUGGCUGUGGAUUCUGGGCCCAACAGAGGAUUGAGCAUCA
# B2: chr8:86558718:86558819:+|3pUTR|ENSG00000085719|unk|total|mutant (ssRNA)
# RNA: GGGAGUUCUACAGUCCGACGAUCCUGUUGUUGUUUUUGUUUACUUUCAUAUGAUGAAAAUGCUGUGUUUAAGUGUUUGUCAACCGGAAGAAUGGAAAACUGUUGGGAUGAUGUGGUUUGCAGGUUGCUGUGCCUGAUUCACAGCAACAGAGGAUUGAGCAUCA
# B3: chr13:20822168:20822271:-|CDS|ENSG00000132953|unk|FALSE|unique (ssRNA)
# RNA: GGGAGUUCUACAGUCCGACGAUCUCGAAAAAUCAGAGAAGAUUCAGAUAUGGCACAAGAUUCUCUGCAGUGCCUUGCCCAGUUAGCUUCUCUUCAUGGACCCAUCUUCCCAGAUGAAGGAUCACAAGUUGAUUAUCUAGCACACAACAGAGGAUUGAGCAUCA
# B4: chr21:43758806:43758907:+|3pUTR|ENSG00000160209|msi1|FALSE|unique (ssRNA)
# RNA: GGGAGUUCUACAGUCCGACGAUCACUUUCUUAAUCCAGUUUUUCAAACUUCUCCCUGUAGACCGUAAGGAUGAAUUCCACAAUAGGAUCCUUUUUAAAAUCGAUUUUAAAUUGUUGCCUAGUCCUGCCAAGGUUAUUAUGUGCCAACAGAGGAUUGAGCAUCA
# B5: chr14:21351797:21351898:-|3pUTR|ENSG00000092201|msi1|FALSE|unique (ssRNA)
# RNA: GGGAGUUCUACAGUCCGACGAUCGAGGAAGGCUCAAAGGAGUCAACAUUUAUAUCUGGAAGGGACAAGUCAUGCCUUGGGCCUAGAAUACCCUGAUGAGAAAAGAGAAGAGGAAGGGAGGCCAUAUCUACAACACAGCCUCUCCAACAGAGGAUUGAGCAUCA
# B6: ENSG00000070961:be:win_4551|3pUTR|ENSG00000070961|bound_else_gene|NA|bound_elsewhere_windowed (ssRNA)
# RNA: GGGAGUUCUACAGUCCGACGAUCAAUGAAAGAUGCUUGAAAUGCUUUUGUUAUUUCAGGCAAAUCAAAUUAAAUCAGACUAUCAAACUACAAGAGAACCUUAGUCUUUUUUGUUUUUGUCUAAACAUGUUAGUUUAGUGAUGUCAACAGAGGAUUGAGCAUCA
# B7: chr9:122240152:122240253:-|3pUTR|ENSG00000119446|msi1|total|mutant (ssRNA)
# RNA: GGGAGUUCUACAGUCCGACGAUCCUUCUUGGAGUACCGAAUUCACCAUUUUAUCCGUAAGUCUUCAAAGGAUUAUGGUGGACCCGAACUUACACCGUGCAAAACCGUCUUCUAUUUUUAACCGGAACUCCGAAAAAACUCCGACAACAGAGGAUUGAGCAUCA
# B8: chr9:122240152:122240253:-|3pUTR|ENSG00000119446|msi1|FALSE|unique (ssRNA)
# RNA: GGGAGUUCUACAGUCCGACGAUCCUUCUUGGAGUAUAGAAUUCACCAUUUUAUCCGUAAGUCUUCAAAGGAUUAUGGUGGACUAGAACUUACAUAGUGCAAAAUAGUCUUCUAUUUUUAAUAGGAACUUAGAAAAAACUUAGACAACAGAGGAUUGAGCAUCA
# B9: ENSG00000177426:stop:overlap|stop_codon|ENSG00000177426|stop_codon|NA|stop_codon (ssRNA)
# RNA: GGGAGUUCUACAGUCCGACGAUCCUCAAAGACAGAAGGAAUAUCUUUUUAUUGUAAACUUGAUAGUGUUAAAAGCUAAUAACUAGCUAUUUAGAGAACACAGAAACACUUGACAGUCAUCUAUCAGAUAGCAUUUCCUUUAAUCAACAGAGGAUUGAGCAUCA
# B10: chr1:213241217:213241334:+|CDS|ENSG00000136643|unk|total|mutant (ssRNA)
# RNA: GGGAGUUCUACAGUCCGACGAUCAGUUCUCCAAGAACAUCAGAUUCCCUCAGCCGAUCAAAAAACCGCCCCAUGGAAUUCUUCCGGACCGACAGUAAGGACCGCGCAAGUGAACUCCUGGGACUUGACUUUGGAGAAAAAUUGCAACAGAGGAUUGAGCAUCA
# B11: chr3:121431430:121432303:-|three_prime_utr|ENSG00000051341|control|control|control (ssRNA)
# RNA: GGGAGUUCUACAGUCCGACGAUCUGGAAAGAACAGAGAUUACCCUUUCACCUACCUCAGCAAAACAAACUUUCAAGUCUUGAUAGACUUAGCCUAGUAAUUUUAUAGUGAGAGUUUCAAACUAUAUAUCAGUGUCUAUAGCAUCAACAGAGGAUUGAGCAUCA
# B12: chr1:213241217:213241334:+|CDS|ENSG00000136643|unk|FALSE|unique (ssRNA)
# RNA: B10 RNA with C53U, C54A, C65U, C66A, C83U, C84A, C88U, C89A, C101U, C102A
# B13: ENSG00000120802:stop:overlap|stop_codon|ENSG00000120802|stop_codon|NA|stop_codon (ssRNA)
# RNA: GGGAGUUCUACAGUCCGACGAUCGUGGAACAUUAUUUGGAGGAGAAGUAUGCAAAGUAAUUAAAAAGCGUGGAAAUAAACACUAGUAAAAUUAAGGACAAAAAGACAUCUAUCUUAUCUUUCAGGUACUUUAUGCCAACAUUUCAACAGAGGAUUGAGCAUCA
# B14: ENSG00000107863:be:win_1951|CDS|ENSG00000107863|bound_else_gene|NA|bound_elsewhere_windowed (ssRNA)
# RNA: GGGAGUUCUACAGUCCGACGAUCCCAGUAAAUCACUUGCAUCAGAACAGUCUGUUGAAUCAGCAGACAUGGGUAAGGACUGACAGUGCCCCCGAUCAGCAAGUGGAGACUGGGAAAUCCCCCUCUUUAUCUGGAGCCUCUGCCCAACAGAGGAUUGAGCAUCA
# B15: ENSG00000198589:be:win_3051|CDS|ENSG00000198589|bound_else_gene|NA|bound_elsewhere_windowed (ssRNA)
# RNA: GGGAGUUCUACAGUCCGACGAUCAGAAAUGAAAGCUGAGCAAGAAAAUCAGGAGUUACCAGAUGAAGGCACUUUGGAAGAAACACUGACAAAUGAGACAAGGAAUGCAGAUGAUUUAGAAGUAUCUUCUGACAUAAUAGAAGCCAACAGAGGAUUGAGCAUCA
# B16: chr8:58582127:58582250:+|3pUTR|ENSG00000137575|unk|total|mutant (ssRNA)
# RNA: GGGAGUUCUACAGUCCGACGAUCUUCAUAUUACUUCCGUUCUACCGCAUACUUGCAUCUUUAACAUGCUAUCACCGUACAUUCCGAAUGAUUGCCUUUGAUUUUUUUUUUAAAUUCUGUGUGUGUGUGUGUAAAAUGCCAAUUCAACAGAGGAUUGAGCAUCA
# Molecular target: MSI1 full-length (mouse, UniProt Q61474 1-362)
# Assay: nsRBNS (natural sequence RNA bind-n-seq); RBNS binding buffer (assumed for nsRBNS): 25 mM Tris pH 7.5, 150 mM KCl, 3 mM MgCl2, 0.01% Triton X-100, 500 ug/ml BSA, 20 U/ml SUPERase-In, 4 C; UNK is unkempt and MSI1 is Musashi-1; names of the RNAs are library labels; protein concentration not given here; high values mean tight binding
# MSI1 full-length, sequence (Q61474 whole entry): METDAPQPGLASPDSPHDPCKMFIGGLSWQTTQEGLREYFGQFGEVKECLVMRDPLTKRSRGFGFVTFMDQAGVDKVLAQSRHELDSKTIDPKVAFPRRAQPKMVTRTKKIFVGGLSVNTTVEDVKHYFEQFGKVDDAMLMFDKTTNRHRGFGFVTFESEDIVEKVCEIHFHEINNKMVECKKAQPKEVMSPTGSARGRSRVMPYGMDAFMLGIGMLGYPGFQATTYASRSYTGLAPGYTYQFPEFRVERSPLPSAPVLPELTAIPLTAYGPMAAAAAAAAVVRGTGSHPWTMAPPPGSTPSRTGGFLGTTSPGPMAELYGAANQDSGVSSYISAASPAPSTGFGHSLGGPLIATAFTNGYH
row,Binder,binding signal
1,B1,0.626 enrichment R
2,B2,0.342 enrichment R
3,B3,0.341 enrichment R
4,B4,0.936 enrichment R
5,B5,0.748 enrichment R
6,B6,1.39 enrichment R
7,B7,0.272 enrichment R
8,B8,20.5 enrichment R
9,B9,0.812 enrichment R
10,B10,0.533 enrichment R
11,B11,17.4 enrichment R
12,B12,24.6 enrichment R
13,B13,1.57 enrichment R
14,B14,0.425 enrichment R
15,B15,0.825 enrichment R
16,B16,0.478 enrichment R
